Screening data from PubChem BioAssay.
Shown are actives, neighbours in structure and some others; about 3.8% of the full set was active somewhere.
ATXN2 expr inh: Primary qHTS for Inhibitors of ATXN expression | HEK-293 ATXN2-luciferase reporter, luminescence, 24 h | Potency, µM (doses to about 57 µM), for inactives: top-dose activity change, negative = inhibition, hits mostly inhibitors | AID 1745845, 2022 | hit rate 0.72% among 360,000; also: % is scaled to controls: 0 for no effect and ±100 for the full control effect; nearly all actives have a fitted effect of over 55% in size
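qHTS (up to 57 uM final) was run with 24 h compound exposure of reporter cells at 37 °C. Each well was multiplexed: SteadyGlo luminescence measured ATXN2-luciferase expression after a fluorogenic Gly-Phe-AFC viability readout (25 uM final).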
HT1080-NT tox: qHTS for induction of synthetic lethality in tumor cells producing 2HG: qHTS for the HT-1080-NT fibrosarcoma cell line; HT-1080-NT fibrosarcoma viability, CellTiter-Glo ATP luminescence, 48 h; Potency, µM (highest dose often 46.1 µM), without a hit: top-dose activity, negative = less viability, actives largely listed as cytotoxic; hit rate 1.6% among 360,000; AID 686970, 2013;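 also: NT is the 2HG producing partner of a matched IDH1 knockdown line; 0% = DMSO-treated cells and -100% = media-only wells without cells; nearly all actives have a fitted effect of over 55% in size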
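Toxicity toward the 2HG-producing NT line was scored as %Activity, normalised to DMSO and no-cell wells, from CellTiter-Glo luminescence after 48 hours' treatment.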
HT1080 IDH1KD tx: qHTS for induction of synthetic lethality in tumor cells producing 2HG: qHTS for the HT-1080-IDH1KD cell line | AID 686971, 2013 | HT-1080 IDH1 knockdown viability, ATP luminescence, 48 h | Potency, µM (titrated, usually from 46.1 µM), without a hit: at the top dose activity, negative = toxicity, actives largely listed as cytotoxic | hit rate 2% among 360,000;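 also: 0% = DMSO wells and -100% = cell-free medium wells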
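Assay cells: HT-1080 with IDH1 knockdown, 750 per well, RPMI/5% FBS. Exposure: 48 h at 37 °C following 2 h pre-incubation. Read: CellTiter-Glo luminescence; fitted concentration-response, curve class assigned.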
TGFb inhibitor: qHTS for Inhibitors of TGF-b; HepG2 CAGA-GFP TGF-b/SMAD3 reporter, GFP fluorescence, 18 h; TGF-beta stimulated, 500 pg/mL final; hit rate 1.2% among 410,000; Potency, µM (doses to about 46.1 µM), for the others: at the highest dose activity, negative = inhibition, actives largely listed as inhibitors; also: % is scaled to controls: 0 for no effect and ±100 for the full control effect; nearly all actives have a fitted effect of over 65% in size
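HEPG2 CAGA-GFP reporter cells (1000/well, DMEM with 1% FBS) received compounds, then recombinant TGF-beta at 500 pg/mL final for 18 hours at 37 degrees C. Per-cell GFP summed per well was normalised to unstimulated and stimulated DMSO controls before curve fitting.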
HepG2 tox: qHTS for Inhibitors of TGF-b: Cytotox Counterscreen; Potency, µM (doses to about 46.1 µM), inactives show top-dose activity change, negative = cytotoxicity, usual class: cytotoxic; hit rate 0.76% among 410,000; HepG2 CAGA-GFP viability, ATP luminescence, 18 h
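CellTiter-Glo luminescence gave cytotoxicity after 18 hours at 37 degrees C. The cells were HepG2 CAGA-GFP in 1% FBS DMEM, stimulated with 500 pg/mL TGF-beta after compound addition. %Activity was normalised to no-cell wells (complete cell-killing) and DMSO (no toxicity), and curves were fitted and classified.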
ATXN viability: Viability Counterscreen for Primary qHTS for Inhibitors of ATXN expression | hit rate 0.49% among 400,000 | S2 cells (HEK-293 line with an ATXN2-luciferase reporter) viability, CellTiter-Fluor protease fluorescence, 24 h | Potency, µM (series often up to 56.7 µM), actives largely listed as cytotoxic; also: nearly all actives have a fitted effect of over 40% in size
* = called active by the depositor; i = inactive; ? = inconclusive; / = not tested or not shown; [ ] = remark or other dose. Calls follow the shape of the dose curve; as a rule, active = well fitted curve in the direction sought with a large enough effect; inconclusive = small, poorly fitted or top-dose-only effect, or another doubt; inactive = no such curve, though single readings can be large; an effect the other way counts as inactive or inconclusive. Potency is read from the fitted curve at half-maximal effect.

SMILES	ATXN2 expr inh	HT1080-NT tox	HT1080 IDH1KD tx	TGFb inhibitor	HepG2 tox	ATXN viability
CC(C)(CN1CCNCC1)NS(=O)(=O)c1ccc(Cl)cc1	?	-4%[9.24 µM]	?	?	25µM*	i
CNC(=O)[C@@H]1C[C@H](Sc2nc3ccccc3[nH]2)CN1Cc1cccc(C(F)(F)F)c1	/	/	/	/	/	i
CC(C)(C)NC(=O)C(c1ccc(C(F)(F)F)cc1)n1c(=O)c(-c2cc3ccccc3[nH]2)nc2ccccc21 (stereo not drawn)	/	?	21µM*	/	/	/
c1ccc(Nc2nc(NCc3ccco3)c3ccccc3n2)cc1	-31%	21µM*	23µM*	?	-77%	i
CC(=O)c1nn(-c2ccc(OC(F)(F)F)cc2)nc1Nc1ccc(Cl)cc1	/	/	/	-21%	-24%	/
O=C(NCCCN1CCN(c2ccccc2)CC1)c1nnc(Cc2c(F)cccc2Cl)o1	/	/	/	-10%	-19%	/
O=[N+]([O-])c1ccc(O/N=[N+](\[O-])N2CCCC2)c([N+](=O)[O-])c1	/	/	/	?	-82%	/
CCN(CC)S(=O)(=O)c1ccc(S(=O)(=O)Nc2c(C)nn(C)c2C)cc1	2%	16µM*	?	-11%	-17%	i
CC1CCN2c3ccccc3CC3(C(=O)OC(C)(C)OC3=O)C2C1 (stereo not drawn)	/	/	/	?	2%	/
CC(=O)Nc1ccc2c(c1)Cc1cc(N3C(=O)C=CC3=O)ccc1-2	?	-12%	?	16µM*	-72%	?
CCc1cnn2c(NCc3ccc[n+]([O-])c3)cc(N3CCCC[C@@H]3CCO)nc12	0.014µM*	/	/	/	/	/
CCOc1ccc(CCNC(=O)Cn2ncn3c(cc4ccccc43)c2=O)cc1OCC	/	/	/	-10%	-4%	/
Cc1ccc(NC(=O)/C=C\C(=O)N(c2ccc(C(C)C)cc2)C(C(=O)NCc2ccco2)c2ccc(F)cc2)cc1 (stereo not drawn)	/	/	/	6.3µM*	-41%	/
Cc1ccc(NC(=O)CSc2nc3ccccc3c(=O)n2CCCN2CCCCC2)cc1C	?	-14%	?	?	18µM*	/
COc1ccccc1NC(=O)CSc1nnc(NC(=O)C2CC2)s1	-5%	0%	-12%	-5%	-14%	i
CCO[C@H]1[C@H](NC(=O)c2cccnc2)c2ccccc2C12CCN(C(=O)c1cc(C)n(C)n1)CC2	/	/	/	/	/	i
O=C(NCCc1nc2ccccc2n1CCCOc1ccccc1)C1CCCCC1	/	/	/	?	-9%	/
CC(C)(CO)NCc1ccccc1OCC(=O)Nc1ccccc1	0%	3%	23%	-1%	-13%	i
CON(C)C(=O)CCN(C(=O)OC(C)(C)C)c1ccccc1	0%	11%	2%	27%	0.56µM*	i
CCOc1cc(C2Nc3ccccc3C(=O)N2Cc2ccco2)ccc1OCc1ccccc1Cl (stereo not drawn)	/	/	/	?	-53%	/
CCOC(=O)N=S(N)(=O)c1ccccc1 (stereo not drawn)	3%	8%	-1%	21%	-1%	i
Nc1cc(=O)[nH]c2c1CCC2	/	/	/	-1%	-21%	/
O=C1NC(c2ccc(Cl)c([N+](=O)[O-])c2)Nc2ccccc21 (stereo not drawn)	-21%	?	-27%	-11%	-44%	i
CCCCCNc1nc(NCCCO)c(C#N)c2c1CN(C)CC2	-6%	-12%	0%	-2%	-4%	i
COc1ccc(OC)c(NC(=O)C2CCCN(S(=O)(=O)c3cccc4nsnc34)C2)c1 (stereo not drawn)	-8%	-6%	?	-9%	13µM*	i
SMILES	ATXN2 expr inh	HT1080-NT tox	HT1080 IDH1KD tx	TGFb inhibitor	HepG2 tox	ATXN viability
COc1ccc(C(=O)NCc2nc(-c3cccc(C)c3)no2)cc1OC	/	/	/	?	-16%	/
O=C(N/N=C/c1c(O)n(Cc2ccccc2)c(=O)c2ccccc12)c1cccnc1	17µM*	13µM*	15µM*	0%	-40%	/
CN(C1=NC(=O)C(CC(=O)Nc2ccc(Br)cc2)S1)c1ccc(O)cc1 (stereo not drawn)	-30%	?	7.9µM*	?	-48%	?
Cc1ccc(NS(=O)(=O)c2ccc3[nH]c4c(c3c2)CCCCCC4)cc1Cl	?	/	/	11µM*	13µM*	?
CCCCOc1ccc(C(=O)CCN2CCCCC2)cc1	?	?	18µM*	?	-81%	i
CC(=O)Nc1ccc(NC(=O)CCc2nc3sc4c(c3c(=O)[nH]2)CCCC4)cc1	3%	-14%	1%	1%	3%	i
CC1CCN(C(=O)c2ccc([N+](=O)[O-])o2)CC1	-10%	14%	-3%	-4%	-15%	i
C/C=C1\NC(=O)[C@H]2CSSCC/C=C/[C@H](CC(=O)N[C@H](C(C)C)C(=O)N2)OC(=O)C(C(C)C)NC1=O (stereo partly drawn)	/	/	/	/	/	4.5µM*
NS(=O)(=O)Nc1c(Br)cc(Br)c2cccnc12	/	/	/	-2%	8%	/
COc1c(Cl)cc(C(=O)Nc2cc(-c3nc4ccccc4[nH]3)ccc2C)cc1Cl	?	/	/	?	-37%	10µM*
Cc1ccc(NC(=O)Cn2ccn(-c3ccccc3)c(=O)c2=O)cc1	/	/	/	-5%	5%	/
CN(C)c1ccc(/C=C/c2cc(Cl)nc3ccccc23)cc1	/	/	/	?	-16%	/
C=C1C(O)[C@@H]2O[C@]3(CC[C@H](/C=C/C(C)[C@@H]4CC(C)=CC5(O[C@H](C[C@@](C)(O)CO)CCC5O)O4)O3)CC[C@H]2O[C@@H]1C(O)CC(C)[C@H]1OC2(CCCCO2)CCC1C (stereo partly drawn)	-24%	1.2µM*	0.82µM*	7.9µM*	-16%	?
Cc1ccc(S(=O)(=O)N2CCCN(Cc3nc4ccccc4c(=O)[nH]3)CC2)cc1	-7%	-4%	-6%	8%	-13%	i
Cc1ccc(-c2c(C)n3c4c(=O)n(C)c(=O)n(C)c4nc3n2CCCO)cc1	25µM*	/	/	?	-36%	28µM*
NC(=O)c1ccccc1N=Cc1ccccn1	/	-5%	-1%	0%	-12%	/
COc1cc(C(=O)c2ccc3c(c2)OCO3)cc(OC)c1OC	-11%	?	2.6µM*	-1%	9%	?
